Common to all, as to experiment: DAPPL (digital affinity profiling via proximity ligation, sequencing); 10 mM Tris-HCl pH 7.5, 50 mM NaCl, 1 mM DTT, 4% glycerol, room temperature, 30 min; GST-TFs on glutathione beads, 16-mer random dsDNA library, 0.1% formaldehyde crosslink after washing; high values mean tight binding
Conditions in all cases: protein: recombinant; tags: N-terminal GST; dsDNA, one strand shown

For assay [1], the target named is T1, FLI1 (Homo sapiens, UniProt Q01543 1-452).
T1 sequence: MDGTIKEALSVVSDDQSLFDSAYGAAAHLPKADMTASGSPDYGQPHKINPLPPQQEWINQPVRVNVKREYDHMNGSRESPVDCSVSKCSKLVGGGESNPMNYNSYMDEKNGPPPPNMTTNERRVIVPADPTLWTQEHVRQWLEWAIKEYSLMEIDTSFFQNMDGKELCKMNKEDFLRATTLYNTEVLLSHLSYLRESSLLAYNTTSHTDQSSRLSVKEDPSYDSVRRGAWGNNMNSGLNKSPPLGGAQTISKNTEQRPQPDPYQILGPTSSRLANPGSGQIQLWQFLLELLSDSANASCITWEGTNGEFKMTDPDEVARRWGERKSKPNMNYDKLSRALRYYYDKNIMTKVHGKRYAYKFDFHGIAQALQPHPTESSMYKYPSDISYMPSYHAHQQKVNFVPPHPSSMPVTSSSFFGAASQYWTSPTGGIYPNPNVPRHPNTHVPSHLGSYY
In a few lines: (§1)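 Binding signal is defined as a hexamer's read frequency for one factor over its frequency for the tag-only sample. To obtain reads, GST-fused human transcription factors were expressed in yeast, captured on glutathione beads, barcoded with DNA and pooled with that sample. Pools met 200 nmole of a 16-mer random double-stranded DNA library in Tris/NaCl/DTT/glycerol buffer for 30 min at room temperature before washing, 0.1% formaldehyde crosslinking, proximity ligation (BsaI/T4 ligase, 1 h, 37 °C), PCR and Illumina NextSeq500 sequencing.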

Assay [2] addresses T2, ELK1 (Homo sapiens, UniProt P19419 1-428).
T2 sequence: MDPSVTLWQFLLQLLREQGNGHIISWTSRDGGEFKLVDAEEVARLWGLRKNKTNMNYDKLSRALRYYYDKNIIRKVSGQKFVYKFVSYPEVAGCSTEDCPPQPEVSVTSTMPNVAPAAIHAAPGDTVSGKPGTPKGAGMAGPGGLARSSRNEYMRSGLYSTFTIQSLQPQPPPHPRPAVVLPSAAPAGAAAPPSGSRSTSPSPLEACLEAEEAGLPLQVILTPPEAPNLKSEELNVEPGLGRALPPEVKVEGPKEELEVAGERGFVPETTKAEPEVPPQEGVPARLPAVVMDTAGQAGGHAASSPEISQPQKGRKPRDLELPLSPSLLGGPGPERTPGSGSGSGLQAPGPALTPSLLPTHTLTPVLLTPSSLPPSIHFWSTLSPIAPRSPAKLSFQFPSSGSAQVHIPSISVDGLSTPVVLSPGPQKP
In a few lines:
as §1

Assay [3] has as its target T3, GABPA (Homo sapiens, UniProt Q06546 1-454).
T3 sequence: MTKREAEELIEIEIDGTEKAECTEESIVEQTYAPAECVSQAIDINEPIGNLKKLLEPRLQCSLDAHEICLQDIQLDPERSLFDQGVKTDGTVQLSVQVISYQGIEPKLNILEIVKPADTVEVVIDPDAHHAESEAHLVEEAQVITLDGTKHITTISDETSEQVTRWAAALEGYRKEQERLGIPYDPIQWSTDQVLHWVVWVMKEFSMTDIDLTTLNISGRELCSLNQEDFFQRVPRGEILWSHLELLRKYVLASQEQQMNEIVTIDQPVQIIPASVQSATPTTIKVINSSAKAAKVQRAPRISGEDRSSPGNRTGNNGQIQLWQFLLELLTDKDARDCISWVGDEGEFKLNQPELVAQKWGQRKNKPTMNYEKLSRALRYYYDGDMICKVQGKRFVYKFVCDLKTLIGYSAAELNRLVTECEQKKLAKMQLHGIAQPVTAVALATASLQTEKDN
In a few lines: as §1

Assay [4] addresses T4, ERG (Homo sapiens, UniProt P11308 1-479).
T4 sequence: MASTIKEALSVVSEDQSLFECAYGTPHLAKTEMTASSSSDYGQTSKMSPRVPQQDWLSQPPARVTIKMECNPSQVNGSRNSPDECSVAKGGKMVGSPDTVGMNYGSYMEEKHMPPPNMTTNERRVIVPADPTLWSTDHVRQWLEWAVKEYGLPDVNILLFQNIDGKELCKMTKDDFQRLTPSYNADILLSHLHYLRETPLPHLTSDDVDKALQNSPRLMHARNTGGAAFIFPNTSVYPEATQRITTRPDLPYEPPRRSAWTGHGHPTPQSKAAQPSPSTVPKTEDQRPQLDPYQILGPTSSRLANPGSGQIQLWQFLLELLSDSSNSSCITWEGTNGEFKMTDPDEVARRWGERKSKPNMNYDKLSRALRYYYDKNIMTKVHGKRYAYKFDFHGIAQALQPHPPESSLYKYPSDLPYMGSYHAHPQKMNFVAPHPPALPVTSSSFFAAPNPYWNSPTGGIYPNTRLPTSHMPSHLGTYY
In a few lines:
as §1

The target of assay [5] is ELF1 (Homo sapiens, UniProt P32519 1-619). In a few lines: as §1
ELF1, sequence (P32519 whole entry): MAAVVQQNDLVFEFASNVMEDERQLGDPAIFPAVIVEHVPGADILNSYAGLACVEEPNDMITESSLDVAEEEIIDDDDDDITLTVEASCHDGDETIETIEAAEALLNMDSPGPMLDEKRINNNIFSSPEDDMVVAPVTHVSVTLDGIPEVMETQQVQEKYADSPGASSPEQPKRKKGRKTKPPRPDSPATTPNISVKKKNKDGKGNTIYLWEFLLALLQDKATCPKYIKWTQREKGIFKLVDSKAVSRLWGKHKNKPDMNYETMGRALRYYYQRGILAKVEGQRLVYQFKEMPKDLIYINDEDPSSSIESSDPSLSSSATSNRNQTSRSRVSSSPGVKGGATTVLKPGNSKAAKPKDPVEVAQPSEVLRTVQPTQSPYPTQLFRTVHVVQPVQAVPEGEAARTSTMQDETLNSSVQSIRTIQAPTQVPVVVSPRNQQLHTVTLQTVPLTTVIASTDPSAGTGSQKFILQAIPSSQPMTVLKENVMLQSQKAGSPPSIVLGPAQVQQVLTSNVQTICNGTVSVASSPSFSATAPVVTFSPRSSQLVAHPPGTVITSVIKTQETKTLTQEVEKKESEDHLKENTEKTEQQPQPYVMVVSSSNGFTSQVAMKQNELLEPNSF
Assay [6] has as its target T5, EHF (Homo sapiens, UniProt Q9NZC4 1-300).
T5 sequence: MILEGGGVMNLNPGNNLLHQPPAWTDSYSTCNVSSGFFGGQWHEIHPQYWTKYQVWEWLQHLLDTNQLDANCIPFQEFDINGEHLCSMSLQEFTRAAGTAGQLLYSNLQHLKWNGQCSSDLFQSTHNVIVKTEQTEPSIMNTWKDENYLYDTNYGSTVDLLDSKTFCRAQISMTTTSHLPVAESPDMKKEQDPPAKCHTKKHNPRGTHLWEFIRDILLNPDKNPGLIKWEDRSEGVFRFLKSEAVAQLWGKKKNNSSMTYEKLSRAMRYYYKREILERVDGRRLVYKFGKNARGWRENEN
In a few lines:
as §1

Assay [7] addresses SPI1 (Homo sapiens, UniProt P17947 1-270). Put shortly:
as §1

Assay [8] deals with SPIB (Homo sapiens, UniProt Q01892 1-262). Put shortly:
as §1

The target of assay [9] is T6, ELK3 (Homo sapiens, UniProt P41970 1-407).
T6 sequence: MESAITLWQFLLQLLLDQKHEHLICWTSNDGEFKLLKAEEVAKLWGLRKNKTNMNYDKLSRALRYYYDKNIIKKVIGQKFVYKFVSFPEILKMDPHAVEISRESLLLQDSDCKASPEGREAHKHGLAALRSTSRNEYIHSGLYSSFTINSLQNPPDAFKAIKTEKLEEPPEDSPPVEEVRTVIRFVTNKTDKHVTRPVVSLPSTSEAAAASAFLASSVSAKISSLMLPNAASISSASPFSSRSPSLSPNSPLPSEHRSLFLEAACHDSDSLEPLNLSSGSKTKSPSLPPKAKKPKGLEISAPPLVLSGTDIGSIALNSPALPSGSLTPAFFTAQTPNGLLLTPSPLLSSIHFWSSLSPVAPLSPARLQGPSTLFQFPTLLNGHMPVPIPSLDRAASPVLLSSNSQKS
Put shortly: as §1

SPIB, sequence (Q01892 whole entry): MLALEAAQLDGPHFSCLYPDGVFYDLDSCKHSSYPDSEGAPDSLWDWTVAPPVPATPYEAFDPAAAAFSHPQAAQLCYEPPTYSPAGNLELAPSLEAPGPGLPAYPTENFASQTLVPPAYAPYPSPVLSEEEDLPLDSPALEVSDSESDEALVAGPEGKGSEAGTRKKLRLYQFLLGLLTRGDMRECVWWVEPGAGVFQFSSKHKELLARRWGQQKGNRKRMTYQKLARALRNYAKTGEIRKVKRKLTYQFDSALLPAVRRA

ATTTTG: the binding signal in assay [1] was 1.19 fold enrichment (6-mer frequency, TF over GST control); in assay [2], 1.25 fold enrichment (6-mer frequency, TF over GST control); in [3], 1.33 fold enrichment (6-mer frequency, TF over GST control); in [4], 1.2 fold enrichment (6-mer frequency, TF over GST control); in [5], 1.28 fold enrichment (6-mer frequency, TF over GST control); in [6], 1.3 fold enrichment (6-mer frequency, TF over GST control). Besides, the binding signal in [7] is 1.31 fold enrichment (6-mer frequency, TF over GST control); in assay [8] it was 1.28 fold enrichment (6-mer frequency, TF over GST control); in assay [9], 1.14 fold enrichment (6-mer frequency, TF over GST control).

Take GATGCT: the binding signal in [1] is 1.18 fold enrichment (6-mer frequency, TF over GST control); in [2], 1.11 fold enrichment (6-mer frequency, TF over GST control); in [3], 1.14 fold enrichment (6-mer frequency, TF over GST control); in [4], 1.12 fold enrichment (6-mer frequency, TF over GST control); in assay [5], 1.12 fold enrichment (6-mer frequency, TF over GST control); in assay [6], 1.25 fold enrichment (6-mer frequency, TF over GST control). The binding signal in assay [7] is 1.23 fold enrichment (6-mer frequency, TF over GST control); in [8], 1.22 fold enrichment (6-mer frequency, TF over GST control); in assay [9] it was 1.2 fold enrichment (6-mer frequency, TF over GST control).

With TACTCT, the binding signal in assay [1] was 1.37 fold enrichment (6-mer frequency, TF over GST control); in [2], 1.5 fold enrichment (6-mer frequency, TF over GST control); in [3] it was 1.52 fold enrichment (6-mer frequency, TF over GST control); in assay [4], 1.34 fold enrichment (6-mer frequency, TF over GST control); in [5], 1.42 fold enrichment (6-mer frequency, TF over GST control); in assay [6], 1.45 fold enrichment (6-mer frequency, TF over GST control). The binding signal in assay [7] was 1.44 fold enrichment (6-mer frequency, TF over GST control); in assay [8], 1.33 fold enrichment (6-mer frequency, TF over GST control); in assay [9], 1.56 fold enrichment (6-mer frequency, TF over GST control).

For the sequence CTCGCA, the binding signal in [1] is 1.34 fold enrichment (6-mer frequency, TF over GST control); in assay [2] it was 1.25 fold enrichment (6-mer frequency, TF over GST control); in [3] it was 1.29 fold enrichment (6-mer frequency, TF over GST control); in assay [4] it was 1.29 fold enrichment (6-mer frequency, TF over GST control); in [5] it was 1.27 fold enrichment (6-mer frequency, TF over GST control); in assay [6], 1.3 fold enrichment (6-mer frequency, TF over GST control). Further, the binding signal in assay [7] was 1.27 fold enrichment (6-mer frequency, TF over GST control); in [8] it was 1.22 fold enrichment (6-mer frequency, TF over GST control); in assay [9], 1.17 fold enrichment (6-mer frequency, TF over GST control).

As for AATGTT, the binding signal is 1.55 fold enrichment (6-mer frequency, TF over GST control) in assay [1]; 1.47 fold enrichment (6-mer frequency, TF over GST control) in [2]; 1.49 fold enrichment (6-mer frequency, TF over GST control) in assay [3]; 1.48 fold enrichment (6-mer frequency, TF over GST control) in assay [4]; 1.57 fold enrichment (6-mer frequency, TF over GST control) in assay [5]; 1.56 fold enrichment (6-mer frequency, TF over GST control) in assay [6]. Besides, the binding signal was 1.47 fold enrichment (6-mer frequency, TF over GST control) in assay [7]; 1.58 fold enrichment (6-mer frequency, TF over GST control) in assay [8]; 1.47 fold enrichment (6-mer frequency, TF over GST control) in [9].

TTACGG: the binding signal is 1.3 fold enrichment (6-mer frequency, TF over GST control) in assay [1]; 1.23 fold enrichment (6-mer frequency, TF over GST control) in assay [2]; 1.22 fold enrichment (6-mer frequency, TF over GST control) in assay [3]; 1.31 fold enrichment (6-mer frequency, TF over GST control) in assay [4]; 1.26 fold enrichment (6-mer frequency, TF over GST control) in assay [5]; 1.31 fold enrichment (6-mer frequency, TF over GST control) in [6]. The binding signal was 1.37 fold enrichment (6-mer frequency, TF over GST control) in assay [7]; 1.38 fold enrichment (6-mer frequency, TF over GST control) in assay [8]; 1.48 fold enrichment (6-mer frequency, TF over GST control) in assay [9].

On to TTTACA, for which the binding signal in [1] was 1.18 fold enrichment (6-mer frequency, TF over GST control); in assay [2], 1.19 fold enrichment (6-mer frequency, TF over GST control); in assay [3], 1.25 fold enrichment (6-mer frequency, TF over GST control); in [4], 1.23 fold enrichment (6-mer frequency, TF over GST control); in [5] it was 1.31 fold enrichment (6-mer frequency, TF over GST control); in assay [6], 1.31 fold enrichment (6-mer frequency, TF over GST control). The binding signal in assay [7] is 1.22 fold enrichment (6-mer frequency, TF over GST control); in [8], 1.24 fold enrichment (6-mer frequency, TF over GST control); in assay [9], 1.25 fold enrichment (6-mer frequency, TF over GST control).

As for ACTCGT, the binding signal in [1] was 1.19 fold enrichment (6-mer frequency, TF over GST control); in [2], 1.37 fold enrichment (6-mer frequency, TF over GST control); in assay [3] it was 1.26 fold enrichment (6-mer frequency, TF over GST control); in assay [4] it was 1.19 fold enrichment (6-mer frequency, TF over GST control); in assay [5], 1.25 fold enrichment (6-mer frequency, TF over GST control); in assay [6] it was 1.26 fold enrichment (6-mer frequency, TF over GST control). Further, the binding signal in assay [7] is 1.17 fold enrichment (6-mer frequency, TF over GST control); in [8], 1.26 fold enrichment (6-mer frequency, TF over GST control); in assay [9], 1.19 fold enrichment (6-mer frequency, TF over GST control).
